Several values for one entry are separate records, joined by “and”; a condition that tells them apart may be missing. Equal entries are not always repeated. Among all 5,500 compounds or so, about 2,000 (36%) were called active. About 18% were inconclusive and are not listed. Cut-off read from the data, not from the text of the source: active = normalized growth mostly below about 0.91 (no sharp cut-off); inconclusive = no clear call, values can overlap the other calls; inactive = mostly above about 0.92. The list shows a part of the results.
Experiment: chemical genetic growth profiling, strain panel (AID 1159580);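 note: tested at 20 µM; growth read once vehicle control cultures reached saturation at 30 °C; 1 = growth at the plate median or of vehicle wells; lower values mean less growth of the strain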
Conditions: S. cerevisiae deletion strains, growth OD

Measured: normalized growth

O=C(COc1ccc(Cl)cc1)N1CCN(Cc2ccc3c(c2)OCO3)CC1
active: locus YDR502C, strain sam2, stronger effect = lower value 0.908 | locus YGR135W, strain pre9, stronger effect = lower value 0.825 | locus YMR223W, strain ubp8, stronger effect = lower value 0.898 | locus YNL307C, strain MCK1, stronger effect = lower value 0.9 | locus YOR184W, strain ser1, stronger effect = lower value 0.845
0.773 (active) and 0.983 (inactive): locus YJL095W, strain BCK1, stronger effect = lower value
inactive: locus YAL013W, strain DEP1, stronger effect = lower value 0.989 | locus YBR021W, strain FUR4, stronger effect = lower value 0.977 | locus YBR229C, strain ROT2, stronger effect = lower value 0.98 | locus YCL029C, strain bik1, stronger effect = lower value 0.979 | locus YDL035C, strain GPR1, stronger effect = lower value 0.93 | locus YDL074C, strain BRE1, stronger effect = lower value 1 | locus YDL101C, strain DUN1, stronger effect = lower value 0.985 | locus YDL134C, strain PPH21, stronger effect = lower value 0.958 | locus YDL185W, strain tfp1, stronger effect = lower value 0.962 | locus YDL192W, strain arf1, stronger effect = lower value 0.945 | locus YDR101C, strain arx1, stronger effect = lower value 1.01 | locus YDR150W, strain NUM1, stronger effect = lower value 0.976 | locus YDR162C, strain NBP2, stronger effect = lower value 0.918 | locus YDR318W, strain mcm21, stronger effect = lower value 0.921 | locus YDR388W, stronger effect = lower value 0.972 | locus YEL061C, strain CIN8, stronger effect = lower value 0.985 | locus YER110C, stronger effect = lower value 0.962 | locus YER155C, strain BEM2, stronger effect = lower value 1.02 | locus YER167W, strain BCK2, stronger effect = lower value 0.987 | locus YGL078C, strain dbp3, stronger effect = lower value 1 | locus YGL086W, strain mad1, stronger effect = lower value 0.973 | locus YGL248W, strain PDE1, stronger effect = lower value 0.983 | locus YGR078C, strain PAC10, stronger effect = lower value 0.952 | locus YGR252W, strain gcn5, stronger effect = lower value 0.938 | locus YHR030C, strain SLT2, stronger effect = lower value 0.954 and 0.981 | locus YHR079C, strain IRE1 (second series), stronger effect = lower value 0.977 | locus YHR079C, strain IRE1, stronger effect = lower value 0.972 | locus YHR094C, strain hxt1, stronger effect = lower value 0.978 | locus YHR129C, strain ARP1, stronger effect = lower value 0.977 | locus YHR200W, strain rpn10, stronger effect = lower value 0.976 | locus YIL066C, strain RNR3, stronger effect = lower value 0.887 | locus YIL073C, strain SPO22, stronger effect = lower value 0.827 | locus YIL125W, strain kgd1, stronger effect = lower value 1 | locus YIR030C, strain dcg1, stronger effect = lower value 0.973 | locus YJL134W, strain LCB3, stronger effect = lower value 0.977 | locus YJL168C, strain set2, stronger effect = lower value 0.98 | locus YJL187C, strain SWE1 (second series), stronger effect = lower value 0.932 | locus YJR043C, strain POL32, stronger effect = lower value 1.08 | locus YJR066W, strain TOR1, stronger effect = lower value 0.916 | locus YJR075W, strain HOC1, stronger effect = lower value 0.943 | locus YKL009W, strain mrt4, stronger effect = lower value 0.987 | locus YKL068W, stronger effect = lower value 0.983 | locus YKL085W, strain MDH1 (second series), stronger effect = lower value 0.98 | locus YKL085W, strain MDH1, stronger effect = lower value 0.98 | locus YKL190W, strain CNB1, stronger effect = lower value 0.976 | locus YKR001C, strain vps1, stronger effect = lower value 1.04 | locus YLR039C, strain RIC1, stronger effect = lower value 0.738 | locus YLR058C, strain SHM2, stronger effect = lower value 0.962 | locus YLR102C, strain apc9, stronger effect = lower value 0.986 | locus YLR113W, strain HOG1, stronger effect = lower value 1 | locus YLR262C, strain YPT6, stronger effect = lower value 0.668 | locus YLR268W, strain sec22, stronger effect = lower value 0.911 | locus YLR330W, strain CHS5, stronger effect = lower value 0.979 | locus YLR342W, strain FKS1 (second series), stronger effect = lower value 0.902 | locus YLR371W, strain rom2, stronger effect = lower value 0.985 | locus YLR418C, strain cdc73, stronger effect = lower value 0.864 | locus YML016C, strain PPZ1, stronger effect = lower value 0.97 | locus YML032C, strain rad52, stronger effect = lower value 0.952 | locus YML124C, strain tub3, stronger effect = lower value 0.998 | locus YMR078C, strain ctf18, stronger effect = lower value 0.971 | locus YMR307W, strain GAS1, stronger effect = lower value 1.01 | locus YNL067W, strain RPL9B, stronger effect = lower value 0.957 | locus YNL183C, strain NPR1, stronger effect = lower value 0.918 | locus YNL233W, strain BNI4, stronger effect = lower value 0.941 | locus YNL250W, strain rad50, stronger effect = lower value 0.981 | locus YNL271C, strain bni1, stronger effect = lower value 0.988 | locus YNL298W, strain CLA4, stronger effect = lower value 0.983 | locus YNL322C, strain KRE1, stronger effect = lower value 0.976 | locus YNR052C, strain pop2, stronger effect = lower value 0.943 | locus YOL012C, strain htz1 1.78 | locus YOL147C, strain pex11, stronger effect = lower value 0.962 | locus YOR061W, strain CKA2, stronger effect = lower value 0.971 | locus YOR069W, strain VPS5, stronger effect = lower value 0.973 | locus YOR136W, strain idh2, stronger effect = lower value 0.992 | locus YOR144C, strain elg1, stronger effect = lower value 0.993 | locus YOR231W, strain MKK1, stronger effect = lower value 0.999 | locus YOR316C, strain cot1, stronger effect = lower value 0.984 | locus YPL055C, strain LGE1, stronger effect = lower value 0.998 | locus YPL241C, strain CIN2, stronger effect = lower value 0.974 | locus YPL256C, strain CLN2, stronger effect = lower value 0.97 | locus YPR119W, strain clb2, stronger effect = lower value 0.989 | locus YPR141C, strain kar3, stronger effect = lower value 0.988 | locus YPR163C, strain tif3, stronger effect = lower value 0.955 | locus YPR167C, strain met16, stronger effect = lower value 0.987 | strain wtn01, stronger effect = lower value 0.905
